Laboratory results as given in ChEMBL document CHEMBL3988442, “University of Dundee, Small-Polar-MMV Screening Library” (2021).

Tests used:
[1] = target: T1, Aspartate--tRNA(Asp/Asn) ligase (Mycobacterium tuberculosis (strain ATCC 25618 / H37Rv)) (UniProt P9WFW3); experiment: Assay for Asp RNA synthetase-1 from Mycobacterium tuberculosis; assay type: functional; parameters: scale not given: direction of the effect not stated beside the values; details: 30 µM; further: in the data most compounds retested in dose-response had high values
T1 sequence (whole entry): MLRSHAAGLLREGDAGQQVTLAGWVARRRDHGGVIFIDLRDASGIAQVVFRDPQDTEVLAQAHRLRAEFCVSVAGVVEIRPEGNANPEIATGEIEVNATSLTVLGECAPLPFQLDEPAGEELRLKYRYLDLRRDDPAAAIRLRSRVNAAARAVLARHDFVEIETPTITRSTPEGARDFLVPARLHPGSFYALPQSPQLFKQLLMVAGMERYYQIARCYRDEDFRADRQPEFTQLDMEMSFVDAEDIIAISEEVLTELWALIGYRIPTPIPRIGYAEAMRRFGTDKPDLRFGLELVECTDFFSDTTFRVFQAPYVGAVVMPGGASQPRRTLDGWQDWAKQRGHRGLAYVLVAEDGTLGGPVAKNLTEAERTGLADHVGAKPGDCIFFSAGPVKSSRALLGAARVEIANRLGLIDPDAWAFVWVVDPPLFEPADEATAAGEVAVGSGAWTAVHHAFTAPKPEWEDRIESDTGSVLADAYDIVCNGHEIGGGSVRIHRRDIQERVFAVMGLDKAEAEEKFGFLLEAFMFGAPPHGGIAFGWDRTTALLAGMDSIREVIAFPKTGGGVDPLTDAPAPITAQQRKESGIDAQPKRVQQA

[2] = target: Shiga toxin 2 (Escherichia coli O157:H7) (UniProt P09385+P09386); experiment: E. coli 0.157:H7 Shiga Toxin SOP - stx2 screening assay; assay type: functional; parameters: scale not given: direction of the effect not stated beside the values; details: 30 µM

| Compound | Percent Effect [1] [%] | Percent Effect [2] [%] |
| --- | --- | --- |
| c1ccc2sc(CN3CCOC(Cn4cccn4)C3)nc2c1 (configuration not stated) | -0.285 | 27.3 |
| Cc1cnn(CCNCc2cccnc2)c1 | -0.568 | -3.36 |
| Cc1[nH]c2ccccc2c1-c1ccnc(NCCN2CCOCC2)n1 | 7.28 | -44.9 |
| CC(=O)Nc1nc(CN2CCCC2Cn2cc(C)cn2)cs1 (configuration not stated) | -2.91 | -25.9 |
| CN(C)C[C@H]1OC[C@@H]2CCN(C(=O)c3cccn3C)C[C@@H]21 | 0.607 | -9.5 |
| CNc1cc(C)nc(C2CN(Cc3ccc(C)nc3)CCO2)c1 (configuration not stated) | 0.61 | 3.79 |
| O=C(NCc1ccco1)c1nn(C2CCS(=O)(=O)C2)c2c1CCCC2 (configuration not stated) | -2.28 | 8.96 |
| CCc1ncnc2c1CCN(C(=O)N1CCCC1)CC2 | 1.98 | -14 |
| CCc1nc(CN(C)C2CCN(CCNS(=O)(=O)CC)C2)no1 (configuration not stated) | 5.16 | -60.5 |
| Cn1cc(CN2CCC(F)(F)C3(CCN(c4cnccn4)C3)C2)cn1 (configuration not stated) | -3.65 | -4.7 |
| CCNC(=O)c1nnn(Cc2ccccc2)c1OC | 0.29 | -14.9 |
| Cc1cc(C[C@@H]2COC[C@@H]2NC(=O)Cn2c(=O)oc3ccccc32)on1 | -0.0288 | -25.4 |
| Cc1cnn(C2CCCN(C(=O)c3ccnc(N(C)C)c3)C2)c1 (configuration not stated) | -5.57 | -16.8 |
| O=C(CCN1CCC(C(=O)c2cc(F)ccc2F)CC1)NC1CC1 | 1.41 | -24.2 |
| COc1ccccc1OCc1cc(C(=O)N2C[C@H](O)[C@@H](N(C)C)C2)n[nH]1 | 0.529 | -9.19 |
| CC(=O)N1CCN(C)CC(COCc2ccccc2)C1 (configuration not stated) | -1.62 | -22.4 |
| Cc1cc(CN2CCCC2c2c(C)nn(C)c2Cl)no1 (configuration not stated) | -1.57 | 8.59 |
| Cc1nc(CN(C)C2CCN(Cc3sc(C)nc3C)C2)no1 (configuration not stated) | 0.197 | -0.768 |
| CC(NC(=O)NCCCN1CCCCCC1)c1nncn1C (configuration not stated) | 2.07 | -17.6 |
| COc1ncccc1C(=O)N1CCn2c(COCC3CC3)cnc2C1C (configuration not stated) | -2.76 | 6.35 |
| CN(Cc1ccco1)[C@@H]1CN(C(=O)c2ccnnc2)[C@@H]2CCCO[C@H]12 | -2.73 | -1.33 |
| CC(=O)N1CCN([C@@H]2CC[C@@H](NC(=O)c3cncc(C)c3)[C@H]2O)CC1 | -1.5 | -14 |
| Cc1noc([C@H]2C[C@H]3OCC[C@H]3N(Cc3ccc4c(c3)OCO4)C2)n1 | 2.03 | -3.36 |

| Compound | Percent Effect [1] [%] | Percent Effect [2] [%] |
| --- | --- | --- |
| Cc1noc(CN2CCN(CC(C)O)CC2)n1 (configuration not stated) | -2.18 | -6.53 |
| COc1cc(CN(C(=O)Nc2cccnc2OC)C2CC2)ccc1O | -2.28 | 11.9 |
| CCc1nc(C)c([C@H]2CN(C)C[C@@H]2C(=O)Nc2ccc(OC)cc2)[nH]1 | -1.19 | 9.62 |
| COCc1ccccc1CNCc1c(C)nn(C)c1N(C)C | 0.533 | 22.6 |
| N#CCCN(C(=O)CN1CCCC1C1CCCCC1)c1ccccc1 (configuration not stated) | 8.01 | -20.8 |
| O=C(NCc1cnc2n1CCN(Cc1ccsc1)CC2)C1CCC1 | 3.57 | 4.16 |
| CC(C)OCCC(=O)N(C)CCCc1cc(-c2ccccc2)no1 | 2.1 | 38.9 |
| CN(C(=O)C1CCCCC1)[C@@H]1CCC[C@@H](N2CCOCC2)[C@@H]1O | 0.61 | -11.6 |
| O=C(C1CC1)N1CC[C@H](O)[C@@H]1Cc1ccccc1 | -2 | 1.84 |
| CC(CN1CCOCC1)NCc1nncn1C1CCCCC1 (configuration not stated) | 0.0836 | -15.5 |
| CCCn1nc2c(cc1=O)CN(CC(=O)Nc1nnc(C)s1)CC2 | 8.7 | -2.85 |
| CCN(C(=O)COC)C(c1cccnc1)c1ccc2c(c1)CCO2 (configuration not stated) | 2.07 | -29.4 |
| CN(C)C(=O)CN1CCCCC1c1nc(N)ncc1-c1cccc(F)c1 (configuration not stated) | -1.78 | -2.08 |
| c1cnc(NCc2cncc3c2CCN(Cc2cccs2)C3)nc1 | 3.81 | -9.08 |
| O=C(NCC1CCOC1)c1csc(-c2cccc(Cl)c2)n1 (configuration not stated) | 0.759 | 5.81 |
| Cc1nc(CN2CCN(C(=O)c3cc(C4CC4)on3)CC2)cs1 | -5.68 | 24.9 |
| CC(C(=O)NCc1ccnc(N2CCCC2)c1)n1cncn1 (configuration not stated) | -2.83 | 27.3 |
| COC(=O)c1cc(OCC2CCC2)cc(C(=O)N[C@H]2CC[C@H](O)CC2)c1 | 9.23 | -30.2 |
| CN(C)C(=O)[C@@H]1C[C@@H]2CCN(Cc3nccs3)C[C@@H]2O1 | 1.05 | 2.36 |
| Cc1cc(CN2CCOC(CN(C)C)C2)no1 (configuration not stated) | 1.81 | 26.2 |
| O=C1COC2(COCCN(Cc3ccsc3)C2)CN1c1ccc(F)cc1 (configuration not stated) | 2.55 | -4.46 |
| O=C(CCn1cccn1)N1CCN(CC(F)F)CC1 | 2.16 | 15.4 |
| CNc1cc(N2CCCC2CNCc2cnc(C)cn2)ncn1 (configuration not stated) | -0.989 | -46 |
